We go through eight compounds from PubChem BioAssay (NCI).

Molecules are shown by their SMILES. Compounds without any hit were thinned out: in the full panel of roughly 83,000, 20% have a hit.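 Cells were grown in 96-well plates and exposed to the test compound at a single concentration for 48 hours; results are reported as percent growth, with values below 10 considered active.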 A number with no mark means an inactive call. Active and inactive are the calls of the source.

Test systems include NCI-H23 lung; NCI-H226 lung; NCI-H322M lung; HOP-62 NSCLC; NCI-H460 lung; HOP-92 NSCLC; NCI-H522 lung; A549/ATCC NSCLC; 786-0 renal; COLO 205 colon; DU-145 prostate; K-562 leukemia; MALME-3M melanoma; MDA-MB-231 breast; RXF 393 renal; SF-268 CNS; SF-295 CNS; SF-539 CNS; UACC-257 melanoma; M14 melanoma.
Common to all, as to test: NCI-60 one-dose screen, 48 h (100 = growth as untreated, 0 = no growth, -100 = all killed)
Holding throughout (details): 10 µM unless noted

For `O=C(Cn1nnc2ccccc21)N/N=C/c1ccccc1F`, the growth is 105% in the test with NCI-H23 lung; 85.8% in the test on NCI-H226 lung; 93.6% with NCI-H322M lung; 102% with HOP-62 NSCLC; 104% in the test with NCI-H460 lung; 103% in the test with HOP-92 NSCLC. The growth with NCI-H522 lung was 84.9%; with A549/ATCC NSCLC, 89.2%; in the test with 786-0 renal it was 97.5%; in the test with COLO 205 colon, 113%; in the test on DU-145 prostate, 107%; with K-562 leukemia it was 94.3%. Moreover, the growth in the test with MALME-3M melanoma was 102%; in the test on MDA-MB-231 breast it was 91.1%; in the test with RXF 393 renal it was 101%; in the test with SF-268 CNS, 93.9%; with SF-295 CNS, 111%; in the test with SF-539 CNS it was 102%. In addition, the growth was 93% with UACC-257 melanoma and 108% with M14 melanoma.
Turning to `COc1cc2nc(Nc3cccc(F)c3)nc(Nc3cc(C)[nH]n3)c2cc1OC`, the growth in the test with NCI-H23 lung was -71.2% [20 µM] (active); with NCI-H226 lung, -49.4% [20 µM] (active); in the test on NCI-H322M lung, -100% [20 µM] (active); in the test on HOP-62 NSCLC, -53.2% [20 µM] (active); with NCI-H460 lung, -69.7% [20 µM] (active); with HOP-92 NSCLC, -88.9% [20 µM] (active). The growth in the test on NCI-H522 lung is -42% [20 µM] (active); with A549/ATCC NSCLC it was -55% [20 µM] (active); with 786-0 renal, -81.8% [20 µM] (active); in the test on COLO 205 colon, -60.9% [20 µM] (active); in the test with DU-145 prostate it was -94.7% [20 µM] (active); in the test on K-562 leukemia, -31.1% [20 µM] (active). Besides, the growth with MALME-3M melanoma was -98.1% [20 µM] (active); in the test with MDA-MB-231 breast it was -98.6% [20 µM] (active); in the test on RXF 393 renal it was -88.7% [20 µM] (active); in the test on SF-268 CNS, -69.9% [20 µM] (active); with SF-295 CNS, -92.1% [20 µM] (active); in the test with SF-539 CNS, -100% [20 µM] (active). The growth was -62.4% [20 µM] (active) in the test on UACC-257 melanoma and -91.4% [20 µM] (active) with M14 melanoma.
As for `Cn1ncc2ccc(-c3nc(-c4ccccc4)[nH]c3-c3n[nH]c(=O)n3C3CC3)cc21`, the growth is 93.7% in the test on NCI-H23 lung; 97.7% in the test with NCI-H226 lung; 111% in the test with NCI-H322M lung; 95.1% in the test on HOP-62 NSCLC; 99.4% with NCI-H460 lung; 61.3% in the test with HOP-92 NSCLC. In addition, the growth is 81.5% in the test with NCI-H522 lung; 93.7% in the test on A549/ATCC NSCLC; 88.8% in the test on 786-0 renal; 109% in the test on COLO 205 colon; 106% with DU-145 prostate; 101% with K-562 leukemia. For the same compound, the growth in the test with MALME-3M melanoma was 95.6%; in the test with MDA-MB-231 breast, 98%; in the test with RXF 393 renal, 106%; in the test on SF-268 CNS, 102%; in the test on SF-295 CNS, 101%; in the test with SF-539 CNS, 97.6%. Further, the values for the growth with UACC-257 melanoma and in the test on M14 melanoma were 94.9% and 88.4%, respectively.
On to `Cc1ccccc1CNc1c2ccccc2nc2ccccc12`, for which the growth in the test with NCI-H23 lung is 23.4%; in the test on NCI-H226 lung it was 31.5%; with NCI-H322M lung, 29%; in the test with HOP-62 NSCLC, 28.1%; with NCI-H460 lung, 6.94% (active); in the test with HOP-92 NSCLC, -1.03% (active). Besides, the growth with NCI-H522 lung was 50%; with A549/ATCC NSCLC, 19.7%; in the test on 786-0 renal it was 24.3%; with COLO 205 colon it was -18.5% (active); with DU-145 prostate, 30.6%; with K-562 leukemia it was 5.04% (active). The growth in the test on MALME-3M melanoma was 15.2%; in the test with MDA-MB-231 breast, 39.9%; in the test on RXF 393 renal, 7.78% (active); with SF-268 CNS, 42.9%; in the test on SF-295 CNS, 29.5%; in the test with SF-539 CNS, 3.3% (active). In addition, the growth in the test with UACC-257 melanoma was 32.7%; with M14 melanoma, 13.1%.
With `CCN1C(=O)N(CC)C2C1NN=c1s/c(=C\c3cc4ccccc4[nH]3)c(=O)n12` (stereo not given), the growth is 34.8% in the test with NCI-H23 lung; 38.6% with NCI-H226 lung; 50.6% with NCI-H322M lung; 16.5% in the test on HOP-62 NSCLC; 0.818% (active) with NCI-H460 lung; -5.71% (active) in the test with HOP-92 NSCLC. The growth was -12.2% (active) in the test on NCI-H522 lung; 0.183% (active) in the test on A549/ATCC NSCLC; 28.9% with 786-0 renal; -32.5% (active) in the test on COLO 205 colon; 16.4% in the test with DU-145 prostate; 9.13% (active) in the test with K-562 leukemia. The growth in the test on MALME-3M melanoma is 33.4%; in the test on MDA-MB-231 breast it was 14.7%; with RXF 393 renal, 47.3%; in the test on SF-268 CNS, 25.6%; with SF-295 CNS it was 18.6%; in the test on SF-539 CNS, -21.9% (active). Also, the figures for the growth in the test on UACC-257 melanoma and in the test on M14 melanoma were 45.5% and 19.8%, respectively.
As to `CN1CCN(Cc2ccc(NC(=O)c3cncc(C#Cc4cncc5[nH]ncc45)c3)cc2C(F)(F)F)CC1`, the growth with NCI-H23 lung is 7.77% (active); in the test with NCI-H226 lung, -43.3% (active); in the test with NCI-H322M lung it was 13.7%; with HOP-62 NSCLC, 7.14% (active); with NCI-H460 lung, 3.22% (active); with HOP-92 NSCLC it was -22.9% (active). For the same compound, the growth was 23.2% in the test on NCI-H522 lung; 13.1% in the test with A549/ATCC NSCLC; 20.6% in the test on 786-0 renal; 1.42% (active) in the test with COLO 205 colon; 20.2% in the test with DU-145 prostate; -5.05% (active) with K-562 leukemia. Further, the growth is -65.7% (active) in the test on MALME-3M melanoma; -88.2% (active) with MDA-MB-231 breast; -4.93% (active) with RXF 393 renal; 2.23% (active) with SF-268 CNS; 29% in the test with SF-295 CNS; -56.8% (active) in the test with SF-539 CNS. The growth was 6.82% (active) with UACC-257 melanoma and -57.6% (active) with M14 melanoma.
With `CC/C=C\C/C=C/C=C1/C(=O)C=C[C@@H]1C/C=C\CCCC(=O)OC`, the growth is 24.9% in the test on NCI-H23 lung; 55.7% with NCI-H226 lung; 95.8% with NCI-H322M lung; 36.1% in the test with HOP-62 NSCLC; 76.2% in the test on NCI-H460 lung; 42.4% with HOP-92 NSCLC. Besides, the growth with NCI-H522 lung is -32.3% (active); in the test on A549/ATCC NSCLC, 80.8%; in the test with 786-0 renal, -15% (active); with COLO 205 colon, 14.1%; in the test with DU-145 prostate, 40.1%; with K-562 leukemia, 2.34% (active). Further, the growth in the test with MALME-3M melanoma was 35%; with MDA-MB-231 breast, 4.18% (active); with RXF 393 renal, 32.9%; in the test with SF-268 CNS, 21.9%; in the test on SF-295 CNS, 81.8%; in the test with SF-539 CNS, 26.8%. In addition, the growth in the test with UACC-257 melanoma was 66.5%; with M14 melanoma, 32.1%.
`C/C(=C(/c1ccc(Cl)cc1)c1ccc(OCCCN(C)C)cc1)c1ccc(Cl)cc1`: the growth in the test with NCI-H23 lung was 91.2%; with NCI-H226 lung, 108%; in the test on NCI-H322M lung, 85.9%; in the test with HOP-62 NSCLC, 115%; with NCI-H460 lung, 72.7%; in the test with HOP-92 NSCLC, 74.4%. Also, the growth is 99.7% in the test with NCI-H522 lung; 68.1% in the test on A549/ATCC NSCLC; 86.8% with 786-0 renal; 48.9% in the test with COLO 205 colon; 95.5% in the test on DU-145 prostate; 16.9% with K-562 leukemia. The growth with MALME-3M melanoma was 96.4%; in the test with MDA-MB-231 breast, 99.2%; with RXF 393 renal, 77.6%; in the test with SF-268 CNS it was 88.5%; in the test with SF-295 CNS, 110%; in the test on SF-539 CNS it was 99%. Moreover, the growth is 103% in the test with UACC-257 melanoma and 91.5% with M14 melanoma.
